Experimental data published in PubChem BioAssay.
A number with no mark means an inactive call. For some assays here: Results with a measured potency or affinity are listed apart. Calls of active or inactive are those of the source. Unless noted, no rule for the calls is given here.

Experiments:
[1] = antimalarial activity against Dd2 strain (AID 2302;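 active = growth inhibition above 50% at the single 2 µM test dose, taken to imply half-maximal potency below 2 µM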;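 also: 0% = DMSO untreated growth and 100% = chloroquine plus artemisinin killed control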); conditions: P. falciparum Dd2 in RBCs, LDH growth readout, 72 h; at 2 µM; hits give high values
[2] = HepG2 cytotoxicity, primary screen, cytotoxicity control for P. falciparum antimalarial project, cell-based, ATP luminescence (AID 2303;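 active = inhibition above 50%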;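 also: 0% = DMSO wells and 100% = digitonin-killed cells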); conditions: HepG2 viability, 24-48 h, at 10 µM, hits give high values
[3] = target: L-lactate dehydrogenase (Plasmodium falciparum (isolate CDC / Honduras)) (UniProt Q27743); experiment: PfLDH activity inhibition – cell lysate, 3D7 strain, counter-screen for P. falciparum growth inhibition project (AID 2304);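 also: 0% = vehicle and 100% = reference inhibitor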; conditions: P. falciparum 3D7 crude extract, LDH APAD/NBT absorbance; at 2 µM; hits give high values
[4] = inhibition of 3D7 malaria parasite growth – strain 3D7 (AID 2306);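 also: 0% = DMSO wells and 100% = chloroquine plus artemisinin control wells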; conditions: P. falciparum 3D7 erythrocytic growth, LDH absorbance, 72 h; at 2 µM; hits give high values
[5] = target: Calcium-dependent protein kinase 1 (Plasmodium falciparum (isolate 3D7)) (UniProt P62344); experiment: PfCDPK1 kinase inhibitors, biochemical, TCAMS library (AID 1159585; cut-off not given, nearly all actives have IC50 up to about 0.98 µM;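 also: inhibitors leave more ATP so luminescence rises with inhibition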); conditions: recombinant PfCDPK1, Kinase-Glo ATP depletion luminescence
[6] = target: Plasmodium falciparum protein kinase 6 (PK6, PF3D7_1337100) (UniProt Q8IDW1); experiment: PfPK6 kinase inhibitors, biochemical, TCAMS library (AID 1159586); conditions: recombinant PfPK6, Kinase-Glo ATP depletion luminescence
[7] = target: Protein kinase 7 (PK7), Plasmodium falciparum 3D7 (PF3D7_0213400) (UniProt Q7YTF7); experiment: inhibition of Plasmodium PK7 catalytic activity – biochemical, TCAMS antimalarial set, Kinase-Glo luminescence (AID 1159587); conditions: recombinant PfPK7, Kinase-Glo ATP depletion luminescence
[8] = target: Calcium-dependent protein kinase 4 (Plasmodium falciparum (isolate 3D7)) (UniProt Q8IBS5); experiment: PfCDPK4 kinase inhibitors, biochemical, TCAMS library (AID 1159588; cut-off not given, nearly all actives have IC50 up to about 0.91 µM); conditions: recombinant PfCDPK4, Kinase-Glo ATP depletion luminescence
Calcium-dependent protein kinase 4 (Plasmodium falciparum (isolate 3D7)), sequence (Q8IBS5 whole entry, looked up): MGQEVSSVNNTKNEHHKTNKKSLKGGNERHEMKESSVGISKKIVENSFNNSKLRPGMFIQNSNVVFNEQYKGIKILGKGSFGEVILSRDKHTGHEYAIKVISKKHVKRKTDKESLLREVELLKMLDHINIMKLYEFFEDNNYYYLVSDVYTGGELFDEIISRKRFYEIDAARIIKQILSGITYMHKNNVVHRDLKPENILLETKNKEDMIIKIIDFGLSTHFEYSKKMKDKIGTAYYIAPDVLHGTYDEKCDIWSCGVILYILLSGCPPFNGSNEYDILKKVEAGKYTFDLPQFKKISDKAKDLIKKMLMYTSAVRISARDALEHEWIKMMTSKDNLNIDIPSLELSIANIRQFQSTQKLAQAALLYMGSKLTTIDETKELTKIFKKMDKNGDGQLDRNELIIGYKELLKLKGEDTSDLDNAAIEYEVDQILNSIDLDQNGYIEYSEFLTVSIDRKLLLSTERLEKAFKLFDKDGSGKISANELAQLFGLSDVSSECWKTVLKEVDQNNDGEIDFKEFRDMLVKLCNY

L-lactate dehydrogenase (Plasmodium falciparum (isolate CDC / Honduras)), sequence (Q27743 whole entry, looked up): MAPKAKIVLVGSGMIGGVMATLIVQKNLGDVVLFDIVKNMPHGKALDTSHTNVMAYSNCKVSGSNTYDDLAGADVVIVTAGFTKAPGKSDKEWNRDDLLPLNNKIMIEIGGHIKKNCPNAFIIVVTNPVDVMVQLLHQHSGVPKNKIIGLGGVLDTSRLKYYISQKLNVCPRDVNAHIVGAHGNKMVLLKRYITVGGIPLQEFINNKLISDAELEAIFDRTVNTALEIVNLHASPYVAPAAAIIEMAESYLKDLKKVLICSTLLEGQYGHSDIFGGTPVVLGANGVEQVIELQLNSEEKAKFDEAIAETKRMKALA
Protein kinase 7 (PK7), Plasmodium falciparum 3D7 (PF3D7_0213400), sequence (Q7YTF7 1-343): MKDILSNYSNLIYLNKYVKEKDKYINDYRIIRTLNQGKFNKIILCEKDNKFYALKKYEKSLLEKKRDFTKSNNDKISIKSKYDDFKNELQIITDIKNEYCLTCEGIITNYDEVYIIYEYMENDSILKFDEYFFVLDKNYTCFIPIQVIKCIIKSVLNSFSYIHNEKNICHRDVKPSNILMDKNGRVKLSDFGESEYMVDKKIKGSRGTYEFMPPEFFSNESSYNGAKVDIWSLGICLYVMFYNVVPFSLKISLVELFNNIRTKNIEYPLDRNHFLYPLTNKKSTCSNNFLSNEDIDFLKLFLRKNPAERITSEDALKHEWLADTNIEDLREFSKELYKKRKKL
Plasmodium falciparum protein kinase 6 (PK6, PF3D7_1337100), sequence (Q8IDW1 1-305): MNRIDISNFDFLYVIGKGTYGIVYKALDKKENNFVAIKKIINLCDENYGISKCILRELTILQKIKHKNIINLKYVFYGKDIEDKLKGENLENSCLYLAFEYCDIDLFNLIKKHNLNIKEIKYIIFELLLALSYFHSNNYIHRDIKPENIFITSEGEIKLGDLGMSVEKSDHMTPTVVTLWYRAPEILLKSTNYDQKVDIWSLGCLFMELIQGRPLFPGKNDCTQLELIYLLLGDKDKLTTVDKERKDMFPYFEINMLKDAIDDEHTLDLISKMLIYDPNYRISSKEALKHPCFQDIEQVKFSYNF
Calcium-dependent protein kinase 1 (Plasmodium falciparum (isolate 3D7)), sequence (P62344 whole entry, looked up): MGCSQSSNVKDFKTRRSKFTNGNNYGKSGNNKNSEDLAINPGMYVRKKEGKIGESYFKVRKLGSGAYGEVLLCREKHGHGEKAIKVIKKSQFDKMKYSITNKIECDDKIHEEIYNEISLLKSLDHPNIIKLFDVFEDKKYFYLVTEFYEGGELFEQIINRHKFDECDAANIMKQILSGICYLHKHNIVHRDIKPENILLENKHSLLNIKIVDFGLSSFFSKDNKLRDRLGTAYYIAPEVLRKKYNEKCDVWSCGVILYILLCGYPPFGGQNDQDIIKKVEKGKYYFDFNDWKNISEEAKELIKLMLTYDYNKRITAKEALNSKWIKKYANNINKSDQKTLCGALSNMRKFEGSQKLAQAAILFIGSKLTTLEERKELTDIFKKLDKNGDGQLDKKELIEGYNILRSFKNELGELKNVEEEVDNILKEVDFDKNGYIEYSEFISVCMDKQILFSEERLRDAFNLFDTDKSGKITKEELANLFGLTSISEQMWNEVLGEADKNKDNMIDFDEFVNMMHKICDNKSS

SMILES | growth inhibition [1] | inhibition [2] | inhibition [3] [%] | growth inhibition [4] | outcome [5] | outcome [6] | outcome [7] | outcome [8]
COc1ccc(CN(C)CCCSc2ccc(NC(=O)c3cccc4c(=O)cc(-c5ccccc5)[nH]c34)cc2)cc1OC | 94% (active) | 15% | -6 | 93% (active) | inactive | inactive | inactive | inactive
Oc1ccc(Cl)cc1CN1CCCC(COC(c2ccc(F)cc2)c2ccc(F)cc2)C1 (stereo not given) | 100% (active) | 20% | 3 | 98% (active) | inactive | inactive | inactive | inactive
CCc1cc2c(N)nc(N)nc2nc1-c1ccccc1 | -1% | 18% | 6 | 91% (active) | inactive | inactive | inactive | inactive
O=c1cc(NCCCNCc2cc(Cl)cc(Cl)c2OCc2ccccc2)[nH]c2ccccc12 | 50% (active) | -4% | -2 | 91% (active) | inactive | inactive | inactive | inactive
CC(C)(CNC(=O)[C@@H]1CCCN(Cc2ccc(Cl)cc2)C1)c1nc(-c2ccc(Cl)c(O)c2)c(-c2ccncc2)[nH]1 | 37% | 66% (active) | -2 | 97% (active) | inactive | inactive | inactive | inactive
O=C(Nc1cc(Cl)c(Cl)cc1NC(=O)c1cccc(-c2ccccc2)c1O)c1cccc(-c2ccccc2)c1O | 100% (active) | 79% (active) | 2 | 100% (active) | inactive | inactive | inactive | inactive
CCCCCCN1CCCN(Cc2ccc(C(=O)Nc3ccc(CC)cc3)cc2)CC1 | 50% (active) | 53% (active) | 2 | 97% (active) | inactive | inactive | inactive | inactive
CCCOc1cccc(C(=O)N[C@@H](Cc2ccccc2)[C@H](O)CNCc2cccc(OC)c2)c1 | 18% | 14% | -3 | 102% (active) | inactive | inactive | inactive | inactive
CCNc1cc(C)nc(Nc2ccc(NS(=O)(=O)c3ccccc3)cc2)n1 | 54% (active) | 41% | -3 | 100% (active) | inactive | inactive | inactive | inactive
CC(CN(C)C)C(=O)Nc1ccc(-c2cccc(-c3nc4ccccc4[nH]3)c2)cc1 (stereo not given) | 57% (active) | 68% (active) | 4 | 99% (active) | inactive | inactive | inactive | inactive
NOCCCOc1ccc(Cl)cc1 | 0% | 12% | 0 | 98% (active) | inactive | inactive | inactive | inactive
C[C@@H]1CN(c2nc(NCCc3ccc(O)cc3)nc(NCc3ccccc3-c3ccc(C(F)(F)F)cc3)n2)C[C@H](C)N1 | 68% (active) | 24% | 7 | 100% (active) | inactive | inactive | inactive | inactive
O=C(Nc1ccncc1)c1cn(-c2ccccc2)nc1-c1cccs1 | 10% | 7% | 4 | 98% (active) | inactive | inactive | inactive | inactive
CCc1c(C)nc2nc(Cc3cccc(F)c3)nn2c1N1CCN(c2ccccn2)CC1 | 98% (active) | -4% | -1 | 100% (active) | inactive | inactive | inactive | inactive
CC(=O)Nc1ccc(OCCN(Cc2ccccc2C(F)(F)F)c2ccc(C#N)c(C(F)(F)F)c2)cc1 | 81% (active) | 8% | 0 | 101% (active) | inactive | inactive | inactive | inactive
Cc1ccc2nc(C)cc(NC(=O)Nc3ccc(N(C)C)cc3)c2c1 | 41% | 12% | -3 | 100% (active) | inactive | inactive | inactive | inactive
CC(CNC(=O)c1cc2c(Cl)cc(Cl)cc2[nH]1)CNc1cc(=O)c2ccccc2[nH]1 (stereo not given) | 11% | 11% | 5 | 97% (active) | inactive | inactive | inactive | inactive
NC1=NC(c2ccccc2)(c2ccccc2)C(=O)N1CC1CCC1 | 74% (active) | 17% | 3 | 96% (active) | inactive | inactive | inactive | inactive
O=C(NC1CCN(Cc2ccccc2)CC1)c1ccc(-c2nc3cc(F)c(F)cc3[nH]2)s1 | 97% (active) | 6% | 1 | 101% (active) | inactive | inactive | inactive | inactive
O=c1cc(NCCCNCc2ccc(Cl)c(Cl)c2)[nH]c2cc(Cl)ccc12 | 51% (active) | 1% | 1 | 95% (active) | inactive | inactive | inactive | inactive
COc1ccc(-c2cccc(NC(=O)c3cccc(Cl)c3)c2)cc1CN1CCNCC1 | 52% (active) | 29% | 9 | 101% (active) | inactive | inactive | inactive | inactive
O=c1cc(N2CCCNCC2)c(Cl)nn1Cc1ccc(NS(=O)(=O)c2ccc(Oc3ccccc3)cc2)cc1 | -4% | 0% | -2 | 98% (active) | inactive | inactive | inactive | inactive
C=C[C@H]1CN(CCCCCCC)CC[C@H]1CCN(C)c1ccnc2ccc(OC)cc12 | 93% (active) | 22% | -1 | 97% (active) | inactive | inactive | inactive | inactive
CCCCSc1c(CNCCCCCCNCc2ccc3ccccc3c2SCCCC)ccc2ccccc12 | 62% (active) | 99% (active) | -9 | 93% (active) | inactive | inactive | inactive | inactive
CC1(C)N=C(N)N=C(N)N1c1ccc2ccccc2c1 | -1% | 48% | -2 | 95% (active) | inactive | inactive | inactive | inactive
